Measured values: the supplement of paper PMC10127200
Structures can show the parent of a compound that is named as a salt.

Test system: OVCAR4
Test: Euclidean distance of Cell Painting phenotypic profile (signed KS, 77 features) to DMSO centroid (dimensionless distance); 5 or 10 uM (library dependent); higher = stronger phenotypic change vs DMSO (phenoactivity)
Settings: 48 h
In short: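 Harmony extracted 77 features from 20X confocal images (9 fields/well) of stained cells, scoring each as a signed Kolmogorov-Smirnov statistic against same-plate vehicle wells. The cells, five cancer lines and a healthy fibroblast line, had received library compounds for 48 h at 10 or 5 uM depending on library, with 0.1% DMSO final. Phenoactivity is the Euclidean distance from each plate-position-corrected, correlation-weighted, top-dose replicate-averaged profile to the median vehicle profile.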

Compound	Euclidean distance
CN1CCC(OC(c2ccccc2)c2ccccc2)CC1 [Diphenylpyraline hydrochloride]	0.876
COc1cc2ncnc(Nc3cccc(Cl)c3)c2cc1OC [AG-1478 (Tyrphostin AG-1478)]	0.649
NS(=O)(=O)c1cc2c(cc1Cl)N=C(CSCc1ccccc1)NS2(=O)=O [Benzthiazide]	1.62
CCN(CC)CCNC(=O)c1ccc(N)cc1 [Procainamide HCl]	1.07
CCC(C)(C)c1ccc(CC(C)CN2C[C@@H](C)O[C@@H](C)C2)cc1 (stereo not given in full) [Amorolfine HCl]	0.693
C[C@H]1COc2c(N3CCN(C)CC3)c(F)cc3c(=O)c(C(=O)O)cn1c23 [Levofloxacin hydrate]	1.57
O=C(Nc1ccc(S(=O)(=O)Nc2ccccc2Cl)c(Cl)c1)c1ccccn1	0.782
O=S(=O)(O)CCS [Mesna]	1.22
CCCCOC(=O)c1ccc(N)cc1 [Butamben]	1.03
CC(C)NCC(O)COc1ccc(CCOCC2CC2)cc1 (stereo not given) [Betaxolol]	1.14
Cc1ccc(Nc2nccc(N(C)c3ccc4c(C)n(C)nc4c3)n2)cc1S(N)(=O)=O [Pazopanib]	1.78
C[C@@H]1O[C@@H](Oc2c(-c3ccc(O)c(O)c3)oc3cc(O)cc(O)c3c2=O)[C@H](O)[C@H](O)[C@H]1O [Quercitrin]	0.915
Cc1c(F)cccc1NC(=O)Nc1ccc(Cl)c(S(=O)(=O)[C@H]2CCCNC2)c1O	1.49
CC(O)c1cc(C(=O)N[C@@H](C)Cn2ccc(-c3ccc(C#N)c(Cl)c3)n2)n[nH]1 (stereo not given in full) [Darolutamide (ODM-201)]	0.668
COc1ccc(-c2nc(N3CCOCC3)c3sc(CN(C)c4ncc(C(=O)NO)cn4)cc3n2)cn1	3.25
COc1cc2nc(N3CCN(C(=O)C4COc5ccccc5O4)CC3)nc(N)c2cc1OC (stereo not given) [Doxazosin]	1.18
CS(=O)(=O)c1ccc([C@@H](O)[C@@H](CO)NC(=O)C(Cl)Cl)cc1 [Thiamphenicol]	1.15
CNC[C@@H](O)c1ccc(O)c(O)c1 [L-Adrenaline]	0.954
Cc1cc(OCCCS(C)(=O)=O)cc(C)c1-c1cccc(COc2ccc3c(c2)OC[C@H]3CC(=O)O)c1	1.88
Nc1nnc(-c2cccc(Cl)c2Cl)c(N)n1 [Lamotrigine]	1.42

Compound	Euclidean distance
O=C1Nc2ccc(CN3C(=O)CSC3=O)cc2/C1=C/c1cc(CN2CCOCC2)c[nH]1	0.658
CN(C/C=C/C#CC(C)(C)C)Cc1cccc2ccccc12 [Terbinafine]	1.18
CC(C)=CCC/C(C)=C/CC/C(C)=C/CCC(=O)OC/C=C(\C)CCC=C(C)C [Gefarnate]	0.606
CNC(=O)[C@H](Cc1c[nH]c2ccccc12)NC(=O)[C@@H](CC(=O)NO)CC(C)C [Ilomastat (GM6001. Galardin)]	1.3
CCOC(=O)Nc1ccc(NCc2ccc(F)cc2)nc1N [Flupirtine maleate]	1.37
C=CCNC(N)=S [Allylthiourea]	1.54
OCc1cc(C(O)CNCCCCCCOCCCCc2ccccc2)ccc1O (stereo not given) [Salmeterol]	1.77
CC[C@@H]1/C=C(\C)C[C@H](C)C[C@H](OC)[C@H]2O[C@@](O)(C(=O)C(=O)N3CCCC[C@H]3C(=O)O[C@H](/C(C)=C/[C@@H]3CC[C@@H](O)[C@H](OC)C3)[C@H](C)[C@@H](O)CC1=O)[C@H](C)C[C@@H]2OC [Ascomycin (FK520)]	0.799
O=C(O)c1cccnc1 [Nicotinic Acid]	1.03
CCc1nc2c(C)cc(N3CCN(CC(=O)N4CC(O)C4)CC3)cn2c1N(C)c1nc(-c2ccc(F)cc2)c(C#N)s1 [Ziritaxestat (GLPG1690)]	1.68
Cn1cnc(N)c2ncnc1-2 [3-Methyladenine]	0.677
CCCN(CCc1cccs1)[C@H]1CCc2c(O)cccc2C1 [Rotigotine]	0.97
CC(C)C[C@H](NC(=O)CNC(=O)c1cc(Cl)ccc1Cl)B1OC(=O)C(CC(=O)O)(CC(=O)O)O1	4.36
CCOC(=O)C1=C(COCCN)NC(C)=C(C(=O)OC)C1c1ccccc1Cl (stereo not given) [Amlodipine Besylate]	1.07
CC(=O)N1C[C@H](O)C[C@H]1C(=O)O [Oxaceprol]	1.28
Nc1nc(O)c2ncn(CCC(CO)CO)c2n1 [Penciclovir]	1.17
C[C@]12C[C@H](O)[C@H]3[C@@H](CCC4=CC(=O)CC[C@@]43C)[C@@H]1CC[C@@H]2C(=O)CO [Corticosterone]	1.04
Cc1ccc(S(=O)(=O)OCC(=O)Nc2ccc(C(=O)O)c(O)c2)cc1	1.47
COc1ccccc1[C@H](Cn1c(=O)n(C(C)(C)C(=O)O)c(=O)c2c(C)c(-c3ncco3)sc21)OC1CCOCC1 [Firsocostat (GS-0976)]	1.15
CN1CCN2c3ccccc3Cc3ccccc3C2C1 (stereo not given) [Mianserin HCl]	2.29
